Assay results reported in PubChem BioAssay (NCI).
About 79,000 compounds went through this panel and 15% of them were active in at least one assay; those are over-represented in the sample as a whole. Values without a mark were called inactive. The source made the active and inactive calls. No stated cut-off is given here; in the data, active means growth inhibition above about 70%; inactive means the rest.

Experiments:
[1] = NCI Yeast Anticancer Drug Screen. Data for the rad50 strain (AID 155);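 further: 0% = growth of vehicle-only cultures of the same strain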; conditions: S. cerevisiae rad50 strain growth inhibition; at 50.0 µM; stronger effect = higher value
In short: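 Compounds were tested on a yeast strain with an engineered DNA damage repair alteration; the reported value is growth inhibition normalised to vehicle treatment.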

[2] = NCI Yeast Anticancer Drug Screen. Data for the mec2-1 strain (AID 157); conditions: S. cerevisiae mec2-1 strain, at 50.0 µM, stronger effect = higher value
In short: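 Each compound was tested on mec2-1 yeast, a strain altered in DNA damage repair or cell cycle control. Growth inhibition is reported relative to vehicle.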

[3] = NCI Yeast Anticancer Drug Screen. Data for the sgs1 mgt1 strain (AID 161);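 further: 0% = growth of cultures given vehicle only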; conditions: S. cerevisiae sgs1 mgt1 strain, at 50.0 µM, stronger effect = higher value
In short: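 Test agents were incubated with a DNA-repair-mutant yeast strain. Growth was then read and compared against vehicle-treated controls.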

[4] = NCI Yeast Anticancer Drug Screen. Data for the cln2 rad14 strain (AID 165);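 further: 0% = growth equal to vehicle treated cultures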; conditions: S. cerevisiae cln2 rad14 strain, at 50.0 µM, stronger effect = higher value
In short: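 Test compounds were added to cln2 rad14 yeast cultures; inhibition of growth was then determined by comparison with vehicle treatment.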

[5] = NCI Yeast Anticancer Drug Screen. Data for the bub3 strain (AID 167); conditions: S. cerevisiae bub3 mutant strain, at 50.0 µM, stronger effect = higher value
In short: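 Growth of a checkpoint-deficient yeast mutant is measured after compound exposure. Values represent inhibition relative to vehicle.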

[6] = NCI Yeast Anticancer Drug Screen. Data for the mlh1 rad18 strain (AID 175); conditions: S. cerevisiae mlh1 rad18 strain growth inhibition; at 50.0 µM; stronger effect = higher value
In short: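 Inhibition values reflect reduced growth of mutant yeast versus vehicle-treated controls following compound exposure; the mutations affect DNA damage repair.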

CCCCCC(C)(O)CCC (stereo not drawn)
growth inhibition [1]: -5.9% | growth inhibition [2]: -6.65% | growth inhibition [3]: 3.65% | growth inhibition [4]: -3.45% | growth inhibition [5]: 6.9% | growth inhibition [6]: -3.55%

CNC(=S)NC
growth inhibition [1]: 11.9% | growth inhibition [2]: 11.1% | growth inhibition [3]: 13.4% | growth inhibition [4]: -51.1% | growth inhibition [5]: 0.2% | growth inhibition [6]: -13.8%

CN(C)CC1CC=CCC1CN(C)C (stereo not drawn)
growth inhibition [1]: -19.8% | growth inhibition [2]: 0% | growth inhibition [3]: -5.6% | growth inhibition [4]: -15.7% | growth inhibition [5]: 6.85% | growth inhibition [6]: -8.7%

CCC1(C2C=COC=C2)NC(=O)NC1=O (stereo not drawn)
growth inhibition [1]: -14.1% | growth inhibition [2]: 3.8% | growth inhibition [3]: -8.35% | growth inhibition [4]: 6.45% | growth inhibition [5]: -4.75% | growth inhibition [6]: -2%

O=c1cc(-c2ccccc2)c2cc3c(=O)ccoc3cc2o1
growth inhibition [1]: 12.8% | growth inhibition [2]: 27.1% | growth inhibition [3]: 12% | growth inhibition [4]: 14.9% | growth inhibition [5]: -1.55% | growth inhibition [6]: 0.95%

Cc1cc(Br)cc(C)c1NC(=O)C(=O)C(C(=O)c1ccncc1)C1OC(=O)c2ccccc21 (stereo not drawn)
growth inhibition [1]: -12.6% | growth inhibition [2]: -31.1% | growth inhibition [3]: -51.9% | growth inhibition [4]: 15.8% | growth inhibition [5]: 16.2% | growth inhibition [6]: -7.35%

Cn1cnc2c1S(=O)(=O)NCN2
growth inhibition [1]: 10.7% | growth inhibition [2]: 3.15% | growth inhibition [3]: -8.6% | growth inhibition [4]: -3.2% | growth inhibition [5]: 19.9% | growth inhibition [6]: 6.7%

N#CNS(=O)(=O)c1ccccc1
growth inhibition [1]: 8.3% | growth inhibition [2]: -5.6% | growth inhibition [3]: 22.6% | growth inhibition [4]: 14% | growth inhibition [5]: 12.2% | growth inhibition [6]: 17.6%

O=S(=O)(OCC1CC2CCC1CC2)c1ccc(Br)cc1 (stereo not drawn)
growth inhibition [1]: -17.1% | growth inhibition [2]: 1.9% | growth inhibition [3]: 9.35% | growth inhibition [4]: 0.8% | growth inhibition [5]: 10.2% | growth inhibition [6]: -22.9%

O=C(O)CCSSCCCS(=O)O
growth inhibition [1]: -26.6% | growth inhibition [2]: -3% | growth inhibition [3]: 36% | growth inhibition [4]: 18.9% | growth inhibition [5]: 0.45% | growth inhibition [6]: -2.2%

COC(=O)c1nsc(OC)c1Cl
growth inhibition [1]: 22.1% | growth inhibition [2]: -11.5% | growth inhibition [3]: 15.8% | growth inhibition [4]: 8.7% | growth inhibition [5]: 23.6% | growth inhibition [6]: 50.4%

Cc1ccc(NC(=O)N2CC2C)cc1NC(=O)N1CC1C (stereo not drawn)
growth inhibition [1]: 2.4% | growth inhibition [2]: 5.55% | growth inhibition [3]: -7.05% | growth inhibition [4]: 17.3% | growth inhibition [5]: 6.9% | growth inhibition [6]: -9.45%

COC1(C)CNc2ccccc2C(=O)N1 (stereo not drawn)
growth inhibition [1]: 6.65% | growth inhibition [2]: -7.4% | growth inhibition [3]: 22.9% | growth inhibition [4]: 19.1% | growth inhibition [5]: 23.1% | growth inhibition [6]: 6.55%

COc1cccc(C2c3cc4c(cc3OC(C)(OC)C2C)OCO4)c1 (stereo not drawn)
growth inhibition [1]: 19.8% | growth inhibition [2]: 22.8% | growth inhibition [3]: 21.4% | growth inhibition [4]: -83.6% | growth inhibition [5]: 4.25% | growth inhibition [6]: 15.8%

CCCOC(=O)c1cc(O)ccc1O
growth inhibition [1]: 1.15% | growth inhibition [2]: -0.45% | growth inhibition [3]: 14.9% | growth inhibition [4]: -17.6% | growth inhibition [5]: -2.55% | growth inhibition [6]: -1.7%

COC(=O)C(N)Cc1ccc(O)c(O)c1 (stereo not drawn)
growth inhibition [1]: 20.1% | growth inhibition [2]: 4.7% | growth inhibition [3]: 8.1% | growth inhibition [4]: 10.8% | growth inhibition [5]: 22.9% | growth inhibition [6]: 48.5%

O=NN(CCCl)C(=O)NC1CCC(CC(=O)O)CC1 (stereo not drawn)
growth inhibition [1]: 19.1% | growth inhibition [2]: 6.1% | growth inhibition [3]: -9.25% | growth inhibition [4]: -8.7% | growth inhibition [5]: 2.9% | growth inhibition [6]: -6.85%

CC(=O)NO
growth inhibition [1]: 22.1% | growth inhibition [2]: -4.05% | growth inhibition [3]: 12.1% | growth inhibition [4]: -7.05% | growth inhibition [5]: -4.6% | growth inhibition [6]: 11.3%

Cc1ccc2nc3c(C)cc(=O)cc-3sc2c1
growth inhibition [1]: 41.1% | growth inhibition [2]: 34.6% | growth inhibition [3]: 36.5% | growth inhibition [4]: 44.9% | growth inhibition [5]: 74.5% (active) | growth inhibition [6]: 43.6%

C1=C(C2=CCCCC2)CCCC1
growth inhibition [1]: -1.35% | growth inhibition [2]: 6% | growth inhibition [3]: -4.35% | growth inhibition [4]: -42.9% | growth inhibition [5]: 4.8% | growth inhibition [6]: 4.15%

O=C(O)c1c2c(nc3ccccc13)Cc1ccccc1-2
growth inhibition [1]: 1% | growth inhibition [2]: -0.75% | growth inhibition [3]: 10.1% | growth inhibition [4]: -0.2% | growth inhibition [5]: 17.3% | growth inhibition [6]: -39.8%

CCC(Cc1ccco1)C(=O)NC(N)=O (stereo not drawn)
growth inhibition [1]: -10.2% | growth inhibition [2]: 4.4% | growth inhibition [3]: -9.8% | growth inhibition [4]: -9.1% | growth inhibition [5]: 0.65% | growth inhibition [6]: 11.3%

O=C1c2ccccc2C(=O)N1C1(C(=O)O)CCCC1
growth inhibition [1]: -5.3% | growth inhibition [2]: -7.6% | growth inhibition [3]: -7.65% | growth inhibition [4]: -27.1% | growth inhibition [5]: -15.6% | growth inhibition [6]: -10.4%

CCCCCCCCCCCNc1ncnc2[nH]ncc12
growth inhibition [1]: -8.6% | growth inhibition [2]: -16.5% | growth inhibition [3]: 5.3% | growth inhibition [4]: -0.7% | growth inhibition [5]: -2.05% | growth inhibition [6]: 9.8%

Cc1c(C)c(CC(=O)N2CC2)c(C)c(C)c1CC(=O)N1CC1
growth inhibition [1]: -23.4% | growth inhibition [2]: 9.75% | growth inhibition [3]: -3.9% | growth inhibition [4]: -26.1% | growth inhibition [5]: 2.65% | growth inhibition [6]: -36.2%

CC1CCCN(C(=O)Nc2ccccc2)C1 (stereo not drawn)
growth inhibition [1]: 14.4% | growth inhibition [2]: -0.8% | growth inhibition [3]: -10.2% | growth inhibition [4]: 10.4% | growth inhibition [5]: 4.65% | growth inhibition [6]: 1.15%

CN(C)C(=S)N(C)C
growth inhibition [1]: -37.1% | growth inhibition [2]: -33% | growth inhibition [3]: -17.4% | growth inhibition [4]: 0.45% | growth inhibition [5]: -23.2% | growth inhibition [6]: -23.7%

Cc1nc2cc(Cl)ccc2s1
growth inhibition [1]: 30.5% | growth inhibition [2]: 2.8% | growth inhibition [3]: 22.1% | growth inhibition [4]: 18.4% | growth inhibition [5]: 30.3% | growth inhibition [6]: 26.2%

COc1cc(C2c3cc4c(cc3OC(N3CCNCC3)C2C)OCO4)cc(OC)c1OC (stereo not drawn)
growth inhibition [1]: -17.5% | growth inhibition [2]: -42.8% | growth inhibition [3]: -27.8% | growth inhibition [4]: -22.7% | growth inhibition [5]: -3.6% | growth inhibition [6]: -27.5%

CN(C)CCNc1ncnc2nc(-c3ccc4ccccc4c3)[nH]c12
growth inhibition [1]: -11% | growth inhibition [2]: -20.9% | growth inhibition [3]: 7.8% | growth inhibition [4]: 11.6% | growth inhibition [5]: 3.05% | growth inhibition [6]: -18.6%

CCOC(=O)NC(NC(=O)OCC)c1ccc(C(NC(=O)OCC)NC(=O)OCC)cc1
growth inhibition [1]: 30.9% | growth inhibition [2]: 13.2% | growth inhibition [3]: 5.45% | growth inhibition [4]: 5% | growth inhibition [5]: 2.8% | growth inhibition [6]: 7.9%

c1ccc2c[n+](Cc3ccc4ccccc4n3)ccc2c1
growth inhibition [1]: 13% | growth inhibition [2]: -4.3% | growth inhibition [3]: 4.05% | growth inhibition [4]: -60% | growth inhibition [5]: -9.9% | growth inhibition [6]: 9.9%

Cc1cccc(C(C)(C)C)c1NC(=O)C(=O)Cc1nc2ccccc2s1
growth inhibition [1]: -12.1% | growth inhibition [2]: 7.05% | growth inhibition [3]: 5.6% | growth inhibition [4]: -41.7% | growth inhibition [5]: 5.4% | growth inhibition [6]: 18.2%

Cc1cc(C)n(-c2ccc(Cl)nn2)n1
growth inhibition [1]: 9.25% | growth inhibition [2]: 8.35% | growth inhibition [3]: 4.35% | growth inhibition [4]: -27.6% | growth inhibition [5]: 9% | growth inhibition [6]: -1.7%

CCN(CC)[Si](C)(C)C
growth inhibition [1]: -24.1% | growth inhibition [2]: -0.2% | growth inhibition [3]: -9.25% | growth inhibition [4]: -6.65% | growth inhibition [5]: -21.8% | growth inhibition [6]: -24.4%

Cc1ccc2cccc([N+](=O)[O-])c2n1
growth inhibition [1]: 15.8% | growth inhibition [2]: -23.5% | growth inhibition [3]: 3.75% | growth inhibition [4]: 27.4% | growth inhibition [5]: 1.2% | growth inhibition [6]: 14.3%

O=C1CCN(C(=O)C2=CC(=O)OC2)C1
growth inhibition [1]: -15.2% | growth inhibition [2]: -1.8% | growth inhibition [3]: -5.1% | growth inhibition [4]: -33.6% | growth inhibition [5]: 5.15% | growth inhibition [6]: -2.2%

CCN(CC)Cc1cc2[nH]c3c4ccc(Cl)cc4ncc3c2cc1OC
growth inhibition [1]: 23.8% | growth inhibition [2]: 11.8% | growth inhibition [3]: -6.15% | growth inhibition [4]: -2.65% | growth inhibition [5]: -45.5% | growth inhibition [6]: -42.6%
